Reference: PubChem BioAssay AID504840 (Johns Hopkins Ion Channel Center, 2011)
About 890 (59%) of roughly 1,500 compounds were called active.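 The calls were made as follows: active = inhibition of the choline-evoked signal at any tested dose together with a fitted dose-response curve; inactive = no inhibition at any dose or no curve.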 The set was probably picked from earlier hits. The list is a sample of the results. Measured potencies and affinities stand elsewhere.

These compounds were tested against High affinity choline transporter 1 (Homo sapiens) (UniProt Q9GZV3) (assay: CHT inhibitors, dose response, cell-based, 5-point CRC, membrane potential dye (AID 504840)). Conditions: HEK293-CHT, choline-induced depolarization, CHT with LV-to-AA double alanine mutation; series mostly up to 37 µM.
Sequence of High affinity choline transporter 1 (Homo sapiens) (Q9GZV3 whole entry, looked up): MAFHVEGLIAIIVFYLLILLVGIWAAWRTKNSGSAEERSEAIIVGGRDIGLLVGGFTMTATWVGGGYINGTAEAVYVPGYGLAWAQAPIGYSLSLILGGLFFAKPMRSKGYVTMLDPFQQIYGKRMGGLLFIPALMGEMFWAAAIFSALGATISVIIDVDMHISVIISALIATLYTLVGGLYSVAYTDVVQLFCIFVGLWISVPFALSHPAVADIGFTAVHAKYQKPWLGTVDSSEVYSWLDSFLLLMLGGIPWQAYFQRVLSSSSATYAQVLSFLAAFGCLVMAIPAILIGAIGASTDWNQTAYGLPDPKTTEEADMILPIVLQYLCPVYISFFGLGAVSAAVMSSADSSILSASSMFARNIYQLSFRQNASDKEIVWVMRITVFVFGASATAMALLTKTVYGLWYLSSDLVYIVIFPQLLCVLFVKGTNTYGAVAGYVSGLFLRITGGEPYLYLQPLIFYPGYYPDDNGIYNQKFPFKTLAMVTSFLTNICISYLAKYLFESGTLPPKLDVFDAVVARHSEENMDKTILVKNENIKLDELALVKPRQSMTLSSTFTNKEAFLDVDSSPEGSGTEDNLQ

outcome, inactive:
O=C(NC1CCCC1)C(c1cccnc1)N(CCc1ccccc1)C(=O)c1ccco1 (stereo not given)
CC1CCC(NC(=O)Cn2c3c(c(-c4ccccc4Cl)cc2=O)CCC3)CC1 (stereo not given)
CC1CCC(NC(=O)c2ccc(NC3=NC4CS(=O)(=O)CC4S3)cc2)CC1 (stereo not given)
NC(N)=Nc1nc(CCN2C(=O)c3ccccc3C2=O)cs1
CCN(CC)S(=O)(=O)c1cc(C(=O)N2CCc3ccccc32)ccc1Cl
CC(C)n1c(O)c(N=NC(=O)CNC(=O)Cc2ccc(Cl)cc2)c2ccccc21
CCCCn1nc2cc(C(=O)NC3CCc4ccccc43)ccc2c1OCC (stereo not given)
CC(Oc1ccc(Cl)cc1Cl)C(=O)Nc1ccc(S(=O)(=O)Nc2cnc3ccccc3n2)cc1 (stereo not given)
O=C(Nc1ccc(S(=O)(=O)Nc2nccs2)cc1)c1c(F)c(F)c(F)c(F)c1F
Cc1ccc(NC(=O)CN(C)C(=O)COC(=O)CNS(=O)(=O)c2ccc(Br)cc2Cl)cc1
O=C1C[C@H]2[C@H](CO)[C@@H](OC(=O)c3ccc(-c4ccccc4)cc3)C[C@H]2O1
CC1(C)C(C=C(Cl)Cl)C1C(=O)Nc1ccc(S(=O)(=O)Nc2ncccn2)cc1 (stereo not given)
CCC(Oc1ccccc1C)C(=O)Nc1ccc(S(=O)(=O)Nc2cc(C)on2)cc1 (stereo not given)
O=C(Nc1ccc(S(=O)(=O)Nc2cnc3ccccc3n2)cc1)c1ccc(Cl)c([N+](=O)[O-])c1
COC(=O)C1=C(N)Oc2cc(C)n(CCc3ccccc3)c(=O)c2C1c1cccnc1 (stereo not given)
CC(OC(=O)c1cc2sccc2n1C)C(=O)NC(C)(C)C (stereo not given)
COc1ccc(N2CCN(CC(=O)Nc3c(C)cc(C)cc3C)CC2)cc1
CN(C)c1ccc(Nc2c3c4c(cccc4n(C)c2=O)C(=O)c2ccccc2-3)cc1
O=C(CC(=O)c1c(F)cccc1Cl)c1ccccc1O
CCCCOC(=O)c1ccc(NC(=O)c2cc(Cl)c(Cl)cc2C(=O)O)cc1
CCCCNS(=O)(=O)c1ccc(NC(=O)Cc2ccccc2[N+](=O)[O-])cc1
CC(=O)c1cc2c(cc1NC(=O)CCNC(=O)c1ccccc1Cl)OCO2
Cc1ccc2[nH]c3c(c2c1)CN(C(=O)CN1CCN(Cc2ccc4c(c2)OCO4)CC1)CC3
CCOc1[nH]c(/N=C/c2ccco2)c(C#N)c1C#N
CC(C)(C)C(=O)N1CCN(c2ccc(NC(=O)c3ccc4c(c3)OCCO4)cc2)CC1
COc1ccc(C(=O)NC(=S)NNC(=O)CCc2ccccc2)cc1
Cc1ccc(CNC(=O)N[C@@H](Cc2ccccc2)C(=O)O)cc1
CC1=C(C(=O)OC(C)C)C(c2ccc(Br)s2)NC(=O)N1C (stereo not given)
COC(=O)CCCCCN1C(=O)NC(C2CC2)C(C(=O)OCc2ccccc2)=C1C (stereo not given)
CCOC(=O)c1cnc2c(Cl)cc(Cl)cc2c1NCCOCCO
O=C(CS(=O)(=O)Nc1ccc(F)cc1Cl)Nc1ccc(F)cc1Cl
CC(C(=O)NC1CCS(=O)(=O)C1)N1C(=O)/C(=C/c2ccc(Cl)cc2)SC1=S (stereo not given)
Cc1ccc(S(=O)(=O)NCCC(=O)NC(C)CCc2ccccc2)cc1 (stereo not given)
Cc1n[nH]c(=O)c2c(NC(=O)CSc3nc4ccccc4c(=O)n3C(C)C)oc(C)c12
CC(C)n1c(=S)[nH]c2cc(Cl)ccc21
CCn1cc(C(=O)N(CCC(C)C)c2c(N)n(Cc3ccccc3)c(=O)[nH]c2=O)c(=O)c2ccc(C)nc21
Fc1ccc(-c2nc3c(-c4ccc(F)cc4)cnn3cc2CCN2CCOCC2)cc1
CN1CCN(c2ccc(NC(=O)c3ccc(Cl)cc3Cl)cc2)CC1
CSC1=C(C#N)C(c2ccncc2)C(C(=O)Nc2ccccc2)=C(C)N1 (stereo not given)
CCN(CCNC(=O)CN1CCN(Cc2ccc(Cl)cc2)C1=O)c1ccccc1
Cc1ccccc1Nc1c(-c2ccncc2)nc2ccc(Br)cn12
Cc1ccc(NC(=S)Nc2ccc(F)cc2)cc1C
Cc1ccc(NC(=S)Nc2cccc3cnccc23)cc1C
COc1ccc([N+](=O)[O-])c(S(=O)(=O)c2ccccc2)n1
Cc1cc2c(ncn2Cc2ccccc2)c([N+](=O)[O-])c1C
COc1ccc(OCc2cccc(C(=O)Nn3cc([N+](=O)[O-])cn3)c2)cc1
CCN(CC)S(=O)(=O)c1ccc(/C=C/C(=O)NC2CCCCC2)cc1
CC(C)c1cc(C(=O)NNC(=S)NC2CCCCC2)cs1
COc1ccc(S(=O)(=O)N2CCC(C(=O)N3CCc4ccccc4C3)CC2)cc1
O=C(CCc1ccc(S(=O)(=O)N2CCOCC2)cc1)N1CCc2ccccc2C1
CNCC(O)c1ccc(O)c(O)c1 (stereo not given)
C#CC[N+](CC)(CC)CC#Cc1ccccc1
Cc1cc(=O)[nH]c(SCC(=O)/C=C2\N(C)c3ccccc3C2(C)C)n1
CC(=O)Oc1ccc(C(=O)Nc2ccc(S(=O)(=O)NCC3CCCO3)cc2)cc1 (stereo not given)
Cn1cnnc1Sc1ccc(C(=O)NCCC(c2ccccc2)c2ccccc2)cc1[N+](=O)[O-]
COc1cc(C(=O)NC(=S)NNC(=O)[C@H]2C[C@@H]2c2ccccc2)cc(OC)c1OC
O=C(Nc1ncc([N+](=O)[O-])s1)C1CC(=O)N(c2ccc(F)cc2)C1 (stereo not given)
Cc1ccc(N2CC(C(=O)Nc3ncc([N+](=O)[O-])s3)CC2=O)cc1 (stereo not given)
CCCCCC(=O)c1ccc(O)cc1O
CCN(CC)CCCNC(=O)c1cn(CC)c2ccc(S(=O)(=O)N(C)C3CCCCC3)cc2c1=O
CCCCn1c(SCc2nnc(-c3ccccc3)o2)nc2c1c(=O)n(C)c(=O)n2C
Cn1nc(C(=O)NCCCN2CCCCC2)c2c1-c1ccccc1SC2
CC1CCCC(C)N1CCCNC(=O)c1ccc2c(c1)NC(=O)c1ccccc1S2 (stereo not given)
CCCCCCCCCCCCN1[C@@H](CC(=O)O)c2cc(C(F)(F)F)ccc2S1(=O)=O
CN(Cc1ccccc1F)C(=O)CCCNC(=O)c1ccc(Cl)cc1
